A number with no mark means an inactive call. Results filed as inconclusive are left out. A call without a number means that no potency is given here. Active and inactive are the calls of the source. Unless noted, the call rests on the fitted dose curve; in most records, active means well fitted curve in the direction sought with a large enough effect in the repeat runs; inconclusive means weak or mixed curves; inactive means no such curve, though single readings can be large; an effect the other way counts as inactive or inconclusive.
Experiments:
[1] = qHTS assay for small molecules that induce genotoxicity in human embryonic kidney cells expressing luciferase-tagged ATAD5 (AID 651632); further: nearly all actives have a fitted effect of over 15% in size
Method in brief: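 HEK293T cells carrying a luciferase reporter tagged to ATAD5 were exposed to compound or DMSO vehicle for 16 hr at 37C, 5% CO2. Amplite was added, and after 30 min at room temperature luciferase activity was read as a marker of ATAD5 induction.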

[2] = qHTS assay for small molecules that induce genotoxicity in human embryonic kidney cells expressing luciferase-tagged ATAD5 - cell viability (AID 651634; calls by dose curve; further: nearly all actives have a fitted effect of over 25% in size; further: potency means the concentration at half of the fitted maximal effect)
Method in brief: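 HEK293T cells expressing luciferase-tagged ATAD5 were exposed to compound or DMSO for 15.5 hr at 37C, 5% CO2. Viability was then read as live-cell protease activity by CellTiter-Fluor fluorescence after 30 min at 37C.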

[3] = qHTS assay for small molecule disruptors of the mitochondrial membrane potential - cell viability (AID 720634; calls by dose curve;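 further: human HepG2 liver cancer cells; series mostly up to about 83 µM; nearly all actives have a fitted effect of over 20% in size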)
Method in brief: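 HepG2 cells seeded overnight at 37 C, then exposed to compound or DMSO for 1 hr at 37 C, 5% CO2. m-MPI dye added, then CellTiter-Glo for 30 min at room temperature; viability read as ATP luminescence.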

[4] = qHTS assay to test for compound auto fluorescence at 590 nm (red) in HepG2 cells (AID 720674)
Method in brief: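 We screened compounds on adherent HepG2 cells, incubating them for an hour at 37 C in 5% CO2 before reading emission at 590 nm under 540 nm excitation; values reflect equivalence to Rose Bengal sodium fluorescence.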

[5] = qHTS assay to test for compound auto fluorescence at 535 nm (green) in HepG2 cells (AID 720675)
[6] = qHTS assay to test for compound auto fluorescence at 460 nm (blue) in HEK293 cells (AID 720678)
Method in brief: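 HEK293, 2,000 cells/well, 10% dialyzed FBS; attach 4-5 hr 37C; pin compound or DMSO; o/n 37C/5% CO2; fluorescence 405/460 nm; triamterene-equivalent units.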

[7] = qHTS assay to test for compound auto fluorescence at 590 nm (red) in HEK293 cells (AID 720679)
Method in brief: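 Intensity at 540nm excitation and 590nm emission is reported as Rose Bengal sodium-equivalent autofluorescence. Measurements followed overnight exposure (37C, 5% CO2) of HEK293 cells, 2,000 per well, to 23 nL compound.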

[8] = qHTS assay for small molecule disruptors of the mitochondrial membrane potential (AID 720635); further: potency means the concentration at half of the fitted maximal effect
Method in brief: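 Mitochondrial membrane potential tracked with Mito-MPS dye, red aggregates (ex 540/em 590 nm) against green monomers (ex 490/em 535 nm). Compound treatment 1 hr at 37C, dye 30 min in HepG2.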

[9] = qHTS assay for small molecule agonists of the p53 signaling pathway - cell viability (AID 651633; calls by dose curve;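 further: p53RE-bla HCT reporter cells with a stable beta-lactamase p53 reporter; series mostly up to about 83 µM; nearly all actives have a fitted effect of over 30% in size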)
Method in brief: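 Viability counter-read: CellTiter-Glo luminescence (30 min, room temperature) in the same p53RE-bla plates. These plates had been exposed to compounds for 16 h at 37 C.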

| SMILES | outcome [1] | Potency [2] | outcome [3] | outcome [4] | outcome [5] | outcome [6] | outcome [7] | Potency [8] | outcome [9] | fluorescence, relative to Rose Bengal [4] | fluorescence, % of fluorescein control [5] | fluorescence, % of triamterene [6] | fluorescence, % of fluorescent control [7] |
| --- | --- | --- | --- | --- | --- | --- | --- | --- | --- | --- | --- | --- | --- |
| Cn1c(=O)c2c(ncn2CC2OCCO2)n(C)c1=O | inactive | inactive | inactive | inactive | inactive | inactive | inactive | – | – | – | – | – | – |
| O=c1cc(O)c(Cl)c[nH]1 | inactive | inactive | – | inactive | inactive | – | inactive | inactive | – | – | – | – | – |
| O=S1(=O)CCCC1 | inactive | inactive | – | inactive | inactive | inactive | inactive | – | inactive | – | – | – | – |
| CCCCC(CC)C(=O)OC(C)C (stereo not given) | inactive | inactive | inactive | inactive | inactive | inactive | inactive | – | – | – | – | – | – |
| COc1cc2c(Nc3ccc(Br)cc3F)ncnc2cc1OCC1CCN(C)CC1 | inactive | 13.3 µM (active) | inactive | inactive | inactive | inactive | inactive | – | – | – | – | – | – |
| CC(=O)c1ccc(OCC(=O)N2CCCCC2)cc1 | inactive | inactive | – | inactive | inactive | inactive | inactive | inactive | inactive | – | – | – | – |
| O=S(=O)(O)CCO | inactive | inactive | – | inactive | inactive | inactive | – | – | inactive | – | – | – | – |
| NC(Cc1c[nH]c2ccccc12)C(=O)O (stereo not given) | – | inactive | inactive | inactive | inactive | inactive | inactive | – | inactive | – | – | – | – |
| O=[Si]=O | inactive | inactive | inactive | inactive | inactive | inactive | inactive | inactive | – | – | – | – | – |
| CCC(C)(CCC(C)C)C(=O)[O-].CCC(C)(CCC(C)C)C(=O)[O-].[Zn+2] (stereo not given) | inactive | inactive | – | inactive | inactive | – | inactive | – | inactive | – | – | – | – |
| CN[C@@H]1[C@@H](O)[C@@H](O[C@@H]2[C@H](O)[C@H](O[C@H]3OC(CN)=CC[C@H]3N)[C@@H](N)C[C@H]2N)OCC1(C)O (stereo not given in full) | inactive | inactive | inactive | inactive | inactive | inactive | inactive | – | – | – | – | – | – |
| O=S(=O)(O)SSS(=O)(=O)O | inactive | inactive | – | inactive | inactive | inactive | inactive | – | inactive | – | – | – | – |
| Nc1ccc(/C=C/c2ccc(N)cc2S(=O)(=O)O)c(S(=O)(=O)O)c1 | – | – | inactive | inactive | inactive | – | inactive | inactive | inactive | – | – | – | – |
| Cc1c(C(C)C)c(=O)n(-c2ccccc2)n1C | inactive | inactive | inactive | inactive | inactive | inactive | inactive | – | – | – | – | – | – |
| C=CCOc1c(Br)cc(Br)cc1Br | inactive | inactive | inactive | inactive | inactive | – | inactive | – | – | – | – | – | – |
| CO/N=C(/C(=O)N[C@@H]1C(=O)N2C(C(=O)O)=C(Cn3nnc(C)n3)CS[C@H]12)c1csc(N)n1 | inactive | inactive | inactive | inactive | inactive | – | inactive | inactive | – | – | – | – | – |
| Cc1nc2ccccc2c(=O)o1 | inactive | inactive | inactive | inactive | inactive | – | inactive | – | – | – | – | – | – |
| C[Si]1(C)N[Si](C)(C)N[Si](C)(C)N1 | inactive | inactive | – | inactive | inactive | inactive | inactive | 27.3 µM (active) | inactive | – | – | – | – |
| CC(C)COC(=O)COc1ccc(Cl)cc1Cl | inactive | inactive | inactive | inactive | inactive | inactive | – | inactive | – | – | – | – | – |
| C[C@@H]1C[C@H]2[C@@H]3C[C@H](F)C4=CC(=O)C=C[C@]4(C)[C@@]3(F)[C@@H](O)C[C@]2(C)[C@@]1(O)C(=O)CO | – | inactive | inactive | – | – | – | – | – | inactive | -0.458% [at 18.6 µM] | 0.0352% [at 18.6 µM] | -0.0057% [at 18.6 µM] | -0.084% [at 18.6 µM] |
| CCCCC(CC)COC(=O)c1ccccc1 (stereo not given) | inactive | inactive | – | inactive | inactive | inactive | inactive | – | inactive | – | – | – | – |
| N#CCCOCCOCCC#N | inactive | inactive | inactive | inactive | inactive | inactive | – | – | – | – | – | – | – |
